Compounds without any hit were thinned out: in the full panel of roughly 79,000, 15% have a hit. Values without a mark were called inactive. The source made the active and inactive calls. No stated cut-off is given here; in the data, active means growth inhibition above about 70%; inactive means the rest.
Assay: NCI Yeast Anticancer Drug Screen. Data for the rad18 strain (AID 177)
Details: S. cerevisiae rad18 mutant growth inhibition; at 100.0 µM; stronger effect = higher value
Outline: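 Measured value is growth inhibition of a yeast strain bearing a DNA repair alteration, referenced to vehicle-treated cells.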
With S=C(S)NN1CCOCC1 the growth inhibition was 72% (active).
For COc1cc2c3c(cccc3c1)C(=O)N(CCN(C)C)C2=O, the growth inhibition was -27%.
With COC(=O)C1=C(C)NC(C)=C(C(=O)OCCCN2CCC(c3ccccc3)(c3ccccc3)CC2)C1c1cccc([N+](=O)[O-])c1 (stereo unspecified) the growth inhibition was 88% (active).
In the case of c1ccc2c(c1)Oc1cccc3cccc-2c13, the growth inhibition is reported as 71% (active).
Work on Cc1ccc(CCC2=CCCc3c2ccc2ccccc32)cc1 yielded a growth inhibition of 2%.
With CNC(=O)OCc1c(COC(=O)NC)c(-c2ccc(Cl)c(Cl)c2)n2c1CCC2 the growth inhibition was 97% (active).
Compound Clc1ccccc1C1OC1c1ccccc1Cl (stereo unspecified) has a growth inhibition of 2%.
For O=[N+]([O-])c1cc(CCl)ccc1CCl, the growth inhibition was 97% (active).
For S=c1[nH]nc(Nc2ccc(Cl)cc2)s1, the growth inhibition was 94% (active).
With Cn1ccnc1Oc1ccc(Cl)cc1 the growth inhibition was 97% (active).
For BrCc1cccc2ccc3cccc(CBr)c3c12, the growth inhibition was 11%.
O=C1c2ccccc2-c2nc3ccccc3nc21 showed a growth inhibition of 58%.
For CCCCCCCCCCCCCCCCCCNC, the growth inhibition was 88% (active).
In the case of Oc1ccc(NCn2c(=S)sc3ccccc32)cc1, the growth inhibition is reported as 96% (active).
In the case of O=C1C2CC[C@@H]3C(=O)C(Cl)(Cl)[C@@H]3CCC2C1(Cl)Cl (stereo partly specified), the growth inhibition is reported as 96% (active).
With CC[n+]1ccc2c(C)c3[nH]c4ccc(O)cc4c3c(C)c2c1 the growth inhibition was 6%.
For Cc1ccc(-n2cc(-c3ccc(Cl)cc3)c(C#N)c2N)cc1, the growth inhibition was 41%.
In the case of CC(=O)[O][Bi]([c]1ccccc1)[c]1ccccc1, the growth inhibition is reported as 94% (active).
In the case of CC1=C(SCCO)C(=O)c2ccccc2C1=O, the growth inhibition is reported as 51%.
With C/C(=N\O)C1CC2C=C(C#N)C1N(Cc1ccccc1)C2 (stereo unspecified) the growth inhibition was 86% (active).
Compound CC(Br)C(=O)c1ccc2cc(Br)c3ccccc3c2c1 (stereo unspecified) has a growth inhibition of 22%.
Nc1nc(-c2cccnc2)cc(-c2cc(-c3cccnc3)nc(N)n2)n1 gave a growth inhibition of -28%.
In the case of CCC(C)COC(=O)c1ccc(N=Cc2ccc(C=Nc3ccc(C(=O)OCC(C)CC)cc3)cc2)cc1 (stereo unspecified), the growth inhibition is reported as 22%.
In the case of Oc1cccc2c(Cl)ccnc12, the growth inhibition is reported as 97% (active).
With O=C(O)c1cccc(-c2c3ccc(=O)cc-3oc3cc(O)ccc23)c1 the growth inhibition was 89% (active).
With CN(CCc1ccccn1)c1ccc2c(c1)Cc1ccccc1-2 the growth inhibition was 94% (active).
In the case of Cc1cc(S(=O)(=O)/N=C(/NN)NNc2cccc(C(F)(F)F)n2)c(S)cc1Cl, the growth inhibition is reported as 16%.
For O=C1C2C(C(=O)N1c1ccc(OCc3ccccc3)cc1)C1c3ccccc3C2C2CCCCN21 (stereo unspecified), the growth inhibition was 81% (active).
In the case of Nc1ccccc1CC(O)C(=O)O (stereo unspecified), the growth inhibition is reported as 90% (active).
For O=C(O)C1CCCCC1c1c2ccc(=O)c(O)c-2oc2c(O)c(O)ccc12 (stereo unspecified), the growth inhibition was 80% (active).
For Cc1ccc2ccc(O)cc2c1, the growth inhibition was 69%.
For O=C1C(=O)c2ccccc2C=C1[N+](=O)[O-], the growth inhibition was 95% (active).
In the case of COC(=O)c1ccc(NCC2=CC(=O)C=CC2=O)cc1O, the growth inhibition is reported as 95% (active).
With C(CCSC1=NCCN1)CSC1=NCCN1 (tested in a mixture with another compound) the growth inhibition was 99% (active).
With N#Cc1c(N)[nH]c2ccc(Sc3ccccc3)cc12 the growth inhibition was 96% (active).
With CC[C@@]1(O)C(=O)OCc2c1cc1n(c2=O)Cc2cc3c(N)cccc3nc2-1 the growth inhibition was -23%.

From PubChem BioAssay (NCI)
